PubChem BioAssay (NCI)
About 79,000 compounds went through this panel and 15% of them were active in at least one assay; those are over-represented in the sample as a whole. Activity calls are given as the source filed them. Rule as the data show it: active = growth inhibition above about 70%; inactive = the rest.

Columns and labels:
[1] = NCI Yeast Anticancer Drug Screen. Data for the rad52 strain (AID 147);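 also: 0% = growth of vehicle-treated control cultures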; conditions: S. cerevisiae rad52 mutant growth inhibition, active compounds read high
In short: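 Read-out: growth inhibition versus vehicle-treated controls. Cells were a DNA repair-deficient yeast strain treated with compounds.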

[2] = NCI Yeast Anticancer Drug Screen. Data for the wt1 strain (AID 149);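 also: 0% = growth of vehicle-treated wt1 cultures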; conditions: S. cerevisiae wt1 strain (SPY 50644) growth inhibition, active compounds read high
In short: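 Yeast wt1 strain exposed to compounds; growth inhibition measured relative to vehicle-treated controls.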

[3] = NCI Yeast Anticancer Drug Screen. Data for the rad50EPP+ strain (AID 151);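 also: 0% = growth of vehicle-treated control cultures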; conditions: S. cerevisiae rad50 mutant strain, active compounds read high
In short: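 Growth inhibition read against vehicle controls in rad50EPP+ yeast, a strain altered in DNA damage repair, after compound exposure.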

[4] = NCI Yeast Anticancer Drug Screen. Data for the mgt1 strain (AID 153); conditions: S. cerevisiae mgt1 mutant growth inhibition, active compounds read high
In short: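 mgt1 yeast grown with test compound; read-out is growth inhibition versus vehicle-treated cultures.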

[5] = NCI Yeast Anticancer Drug Screen. Data for the rad50 strain (AID 155);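 also: 0% = growth of vehicle-only cultures of the same strain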; conditions: S. cerevisiae rad50 strain growth inhibition, active compounds read high
In short: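 Yeast carrying a defined DNA repair defect were exposed to test compounds, and growth was compared with vehicle-treated controls to give percent inhibition.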

[6] = NCI Yeast Anticancer Drug Screen. Data for the mec2-1 strain (AID 157); conditions: S. cerevisiae mec2-1 strain, active compounds read high
In short: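 Yeast mec2-1 mutant treated with compound. Readout: growth inhibition vs vehicle controls.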

[7] = NCI Yeast Anticancer Drug Screen. Data for the rad14 strain (AID 159);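 also: 0% = growth of vehicle-treated control cultures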; conditions: S. cerevisiae rad14 strain growth inhibition, active compounds read high
In short: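 Yeast cells carrying a defined DNA-repair defect were exposed to compounds, and growth inhibition was calculated relative to vehicle-treated control cultures.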

[8] = NCI Yeast Anticancer Drug Screen. Data for the sgs1 mgt1 strain (AID 161);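 also: 0% = growth of cultures given vehicle only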; conditions: S. cerevisiae sgs1 mgt1 strain, active compounds read high
In short: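 Mutant yeast exposed to compound; growth scored against vehicle-only wells.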

[9] = NCI Yeast Anticancer Drug Screen. Data for the CLN2oe strain (AID 163);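 also: 0% = growth of vehicle-only control cultures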; conditions: S. cerevisiae CLN2oe strain, active compounds read high
In short: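 Read-out: yeast growth inhibition, expressed relative to vehicle-only controls. The strain bears an engineered cell-cycle alteration.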

[10] = NCI Yeast Anticancer Drug Screen. Data for the cln2 rad14 strain (AID 165);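 also: 0% = growth equal to vehicle treated cultures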; conditions: S. cerevisiae cln2 rad14 strain, active compounds read high
In short: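 cln2 rad14 yeast strain; compound exposure; growth inhibition read vs vehicle controls.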

[11] = NCI Yeast Anticancer Drug Screen. Data for the bub3 strain (AID 167); conditions: S. cerevisiae bub3 mutant strain, active compounds read high
In short: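 Compounds were applied to a genetically altered yeast strain carrying a cell-cycle control defect. Growth inhibition was scored against vehicle-treated controls.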

[12] = NCI Yeast Anticancer Drug Screen. Data for the wt2 strain (AID 169);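 also: 0% = growth of vehicle-treated yeast cultures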; conditions: S. cerevisiae wt2 strain growth inhibition, active compounds read high
In short: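 Read-out: growth inhibition versus vehicle-treated control cultures after compound exposure of the yeast strain.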

[13] = NCI Yeast Anticancer Drug Screen. Data for the mlh1 strain (AID 171);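 also: 0% = growth of vehicle-treated control cultures of the same strain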; conditions: S. cerevisiae mlh1 strain growth inhibition, active compounds read high
In short: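 Read-out: growth inhibition versus vehicle controls. Strain: engineered yeast with a defined DNA repair or cell cycle defect, compound-treated.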

[14] = NCI Yeast Anticancer Drug Screen. Data for the sgs1 strain (AID 173);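 also: 0% = growth of vehicle-only control cultures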; conditions: S. cerevisiae sgs1 mutant, active compounds read high
In short: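 Read-out: yeast growth inhibition relative to vehicle controls, following compound exposure of a strain with a defined DNA repair/cell cycle alteration.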

[15] = NCI Yeast Anticancer Drug Screen. Data for the mlh1 rad18 strain (AID 175); conditions: S. cerevisiae mlh1 rad18 strain growth inhibition, active compounds read high
In short: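 Yeast w/ defined DNA-repair lesions; compound exposure; growth vs vehicle controls → % inhibition.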

[16] = NCI Yeast Anticancer Drug Screen. Data for the rad18 strain (AID 177); conditions: S. cerevisiae rad18 mutant growth inhibition, active compounds read high
In short: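 Readout: growth inhibition vs vehicle controls. Cells: genetically altered yeast strain, DNA repair defect.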

[17] = at 5.0 µM (retest, dose inferred, filed as 0.5)
[18] = at 50.0 µM (retest, dose inferred, filed as 5.0)

Measured: growth inhibition

Cc1c2ccnc(C(=O)NCCN(C)C)c2cc2c3cc(O)ccc3n(C)c12
inactive: [1]; at 1.2 µM 2% | [1]; at 3.7 µM 23% | [1]; at 11.0 µM 69% | [2]; at 1.2 µM 2% | [2]; at 3.7 µM 5% | [2]; at 11.0 µM 10% | [2]; at 33.0 µM 20% | [2]; at 100.0 µM 29% | [3]; at 1.2 µM -2% | [3]; at 3.7 µM 4% | [3]; at 11.0 µM 22% | [3]; at 33.0 µM 44% | [3]; at 100.0 µM 56% | [4]; at 1.2 µM 0% | [4]; at 3.7 µM 2% | [4]; at 11.0 µM 8% | [4]; at 33.0 µM 10% | [4]; at 100.0 µM 30% | [5]; at 1.2 µM 1% | [5]; at 3.7 µM 20% | [5]; [17] 11% | [5]; at 11.0 µM 67% | [5]; [18] 59% | [6]; at 1.2 µM 1% | [6]; at 3.7 µM 6% | [6]; [17] -7% | [6]; at 11.0 µM 14% | [6]; at 33.0 µM 26% | [6]; [18] 7% | [6]; at 50.0 µM 23.8% | [6]; at 100.0 µM 39% | [7]; at 1.2 µM 1% | [7]; at 3.7 µM 3% | [7]; at 11.0 µM 9% | [7]; at 33.0 µM 21% | [7]; at 100.0 µM 37% | [8]; [17] -4% | [8]; [18] 8% | [8]; at 50.0 µM 13.3% | [9]; at 1.2 µM 0% | [9]; at 3.7 µM 1% | [9]; at 11.0 µM 0% | [9]; at 33.0 µM 9% | [9]; at 100.0 µM 19% | [10]; [17] 4% | [10]; [18] 33% | [10]; at 50.0 µM 44.5% | [11]; at 1.2 µM 1% | [11]; at 3.7 µM 1% | [11]; [17] 40% | [11]; at 11.0 µM 4% | [11]; at 33.0 µM 14% | [11]; [18] 42% | [11]; at 50.0 µM 8.05% | [11]; at 100.0 µM 23% | [12]; at 1.2 µM 1% | [12]; at 3.7 µM 2% | [12]; at 11.0 µM 7% | [12]; at 33.0 µM 20% | [12]; at 100.0 µM 30% | [13]; at 1.2 µM 4% | [13]; at 3.7 µM 4% | [13]; at 11.0 µM 10% | [13]; at 33.0 µM 21% | [13]; at 100.0 µM 32% | [14]; at 1.2 µM -2% | [14]; at 3.7 µM 2% | [14]; at 11.0 µM 4% | [14]; at 33.0 µM 17% | [14]; at 100.0 µM 32% | [15]; [17] 0% | [15]; [18] -1% | [15]; at 50.0 µM 46.4% | [16]; at 1.2 µM -5% | [16]; at 3.7 µM -4% | [16]; at 11.0 µM -1% | [16]; at 33.0 µM 3% | [16]; at 100.0 µM 15%
active: [1]; at 33.0 µM 88% | [1]; at 100.0 µM 92% | [5]; at 33.0 µM 88% | [5]; at 50.0 µM 92.1% | [5]; at 100.0 µM 92%

C[C@]12CC[C@H](O)CC1=CC[C@@H]1C2CC[C@]2(C)C(=O)NC(=O)CC12 (stereo partly specified)
active: [1]; at 100.0 µM 85% | [2]; at 100.0 µM 84% | [3]; at 33.0 µM 74% | [3]; at 100.0 µM 93% | [4]; at 11.0 µM 79% | [4]; at 33.0 µM 94% | [4]; at 100.0 µM 96% | [5]; at 50.0 µM 82.4% | [5]; at 100.0 µM 88% | [6]; [18] 82% | [6]; at 50.0 µM 77.9% | [6]; at 100.0 µM 83% | [7]; at 100.0 µM 87% | [8]; [18] 94% | [8]; at 50.0 µM 91.8% | [9]; at 100.0 µM 91% | [10]; [18] 80% | [10]; at 50.0 µM 84.7% | [11]; [18] 90% | [11]; at 50.0 µM 80% | [11]; at 100.0 µM 86% | [12]; at 11.0 µM 78% | [12]; at 33.0 µM 94% | [12]; at 100.0 µM 97% | [13]; at 11.0 µM 71% | [13]; at 33.0 µM 94% | [13]; at 100.0 µM 96% | [14]; at 11.0 µM 90% | [14]; at 33.0 µM 96% | [14]; at 100.0 µM 97% | [15]; [18] 82% | [15]; at 50.0 µM 70.3% | [16]; at 33.0 µM 77% | [16]; at 100.0 µM 92%
inactive: [1]; at 1.2 µM -27% | [1]; at 3.7 µM -23% | [1]; at 11.0 µM -17% | [1]; at 33.0 µM 58% | [2]; at 1.2 µM -22% | [2]; at 3.7 µM -24% | [2]; at 11.0 µM -21% | [2]; at 33.0 µM 55% | [3]; at 1.2 µM -33% | [3]; at 3.7 µM -19% | [3]; at 11.0 µM 18% | [4]; at 1.2 µM -41% | [4]; at 3.7 µM -16% | [5]; at 1.2 µM -16% | [5]; at 3.7 µM -19% | [5]; [17] -4% | [5]; at 11.0 µM -13% | [5]; at 33.0 µM 53% | [5]; [18] 69% | [6]; at 1.2 µM -23% | [6]; at 3.7 µM -24% | [6]; [17] -39% | [6]; at 11.0 µM -27% | [6]; at 33.0 µM 14% | [7]; at 1.2 µM -50% | [7]; at 3.7 µM -50% | [7]; at 11.0 µM -38% | [7]; at 33.0 µM 64% | [8]; [17] 33% | [9]; at 1.2 µM -36% | [9]; at 3.7 µM -45% | [9]; at 11.0 µM -48% | [9]; at 33.0 µM 67% | [10]; [17] 1% | [11]; at 1.2 µM -23% | [11]; at 3.7 µM -15% | [11]; [17] -4% | [11]; at 11.0 µM -12% | [11]; at 33.0 µM 60% | [12]; at 1.2 µM -14% | [12]; at 3.7 µM 27% | [13]; at 1.2 µM -33% | [13]; at 3.7 µM -3% | [14]; at 1.2 µM 17% | [14]; at 3.7 µM 45% | [15]; [17] -25% | [16]; at 1.2 µM -27% | [16]; at 3.7 µM -29% | [16]; at 11.0 µM -23%
